In the library only some 3.6% were active in any assay of this set; here they are far more common.
mHTT-CaM PPI inh – mutant huntingtin-calmodulin interaction inhibitors – biochemical, AlphaScreen, primary screen. inhibition, % at 15 µM. P42858. AlphaScreen His-mHTT/GST-CaM binding, luminescence. actives 3.6% (n = 190,000). AID 1671202, 2021;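 note: 0% = both proteins with DMSO and 100% = one protein alone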
Pf apPOL block – Pf-apPOL inhibitors, biochemical, fluorescence; Plasmodium falciparum apicoplast DNA polymerase (apPOL); Recombinant Pf-apPOL, molecular beacon fluorescence, 1.5 h; inhibition, % at 10 µM; actives 0.25% (n = 210,000); AID 1794808, 2022
The depositor's hits bear a star; x = not tested or not shown. Cut-off read from the data, not from the text of the source: active = inhibition above about 50%; inactive = the rest.

SMILES | mHTT-CaM PPI inh | Pf apPOL block
Cc1ccc(Cn2c(CN3CCC(C(=O)NCCN(C)C)CC3)cc3ccccc32)cc1 | 99* | 3
O=C1CCCC(=O)N1c1ccc(NC2CCCc3ccccc32)c([N+](=O)[O-])c1 (configuration not stated) | 63* | -19
CCc1ccc(NC(=O)CSc2nc3c(c(=O)n2-c2ccc(Cl)cc2)SCC3)cc1 | 19 | 99*
CCOC(=O)Oc1cc2sc(=O)oc2cc1Br | 30 | -3
COc1ccc2nc(N3CCCC(C(=O)NCc4cccs4)C3)sc2c1 (configuration not stated) | 7 | -11
O=C(O)c1ccc2c3c1C1C=CCC1CN3CC1CC=CC21 (configuration not stated) | 16 | 12
COCCNC(=O)C1CCN(Cc2cc3ccccc3n2Cc2ccccc2C)CC1 | 60* | 3
CSc1ccc(N2CC(c3nnc(NC(=O)c4c(F)cccc4F)o3)CC2=O)cc1 (configuration not stated) | 38 | -2
COc1ccc(-c2coc3cc(OC(=O)c4ccc5c(c4)OCO5)ccc3c2=O)cc1OC | 1 | -2
O=C1C(=Cc2ccc(Br)o2)C(=O)c2ccccc21 | 77* | 0
CCCCN(CCCNC(=O)CC(C(=O)N1CCc2ccccc21)n1ccnc1)c1ccccc1 (configuration not stated) | 77* | -6
COc1ccc(/C=C2\SC(=O)N(CCN)C2=O)cc1OC | 4 | -1
CCOC(=O)C1CCC(CNC(=O)N2CC(CC)Oc3ccccc32)CC1 (configuration not stated) | -7 | 2
Cc1cc([N+](=O)[O-])nn1CC(=O)N1CCN(C)CC1 | -2 | -2
Cc1nn(C)c(C)c1S(=O)(=O)NCc1ccc(-c2cccs2)cc1 | x | -5
COc1ccccc1C(=O)N/C(=C\c1ccc([N+](=O)[O-])cc1)C(=O)Nc1ccc(F)c(Cl)c1 | 6 | -4
CN1CCCn2nc(C3CCN(C(=O)c4ccccn4)CC3)cc2C1=O | -2 | -2
O=C(c1ccccc1I)N1CCN(c2cccc(Cl)c2)CC1 | 77* | -2
OCCN(CCO)CC(O)Cn1c2ccc(Cl)cc2c2cc(Cl)ccc21 (configuration not stated) | 100* | 0
COc1ccc(C(=O)N2CCc3cc(OC)c(OC)cc3C2)cc1OC | -3 | -5
COc1ccc(CN([C@H](CO)CC(C)C)S(=O)(=O)N(Cc2ccccc2)[C@H](CO)CC(C)C)cc1 | 98* | -1
O=[N+]([O-])c1cc(C(F)(F)F)ccc1N1CCN(S(=O)(=O)c2ccc(Cl)cc2)CC1 | 34 | -2
COc1ccc(C2/C=C\CN(S(=O)(=O)c3ccc(-c4ccccc4)cc3)CC(=O)N2Cc2ccc(F)cc2)cc1 (configuration not stated) | -3 | -1
O=C(CSc1nnnn1-c1ccc(Cl)cc1)Nc1cccc(Cl)c1 | -2 | -2
COc1ccc(NC(=O)N2CCc3nc4cc(-c5ccccc5)[nH]n4c(=O)c3C2)c(OC)c1 | 0 | -5
SMILES | mHTT-CaM PPI inh | Pf apPOL block
COc1ccc(/C=C2/C=C(c3ccccc3)OC2=O)cc1OC | 37 | 0
Cc1c(-c2ccc(C3NC(C(=O)O)CS3)o2)cccc1[N+](=O)[O-] (configuration not stated) | 52* | -3
O=C(Nc1ccc(Br)c2cccnc12)c1cccc([N+](=O)[O-])c1 | 0 | -3
CCOc1ccc(N2CC(c3nnc(NC(=O)c4ccc(C)cc4)o3)CC2=O)cc1 (configuration not stated) | 60* | -2
COc1ccc(-c2noc(COc3ccc(Br)cc3Cl)n2)cc1OC | 0 | -8
COc1ccc(NC(=O)CSc2nc3nc(C)c(Cc4ccccc4C)c(C)n3n2)cc1OC | 55* | -8
O=C(NNC(=S)NC1CCCCC1)c1[nH]ncc1[N+](=O)[O-] | 61* | x
Cc1[nH]c2ccccc2c1S(=O)(=O)CCNC(=O)NC1CCCCC1 | -20 | -4
Cc1ccc(C2=NC3(CCNCC3)NC(c3cc(Cl)ccc3O)C2)cc1C (configuration not stated) | 10 | 0
COc1ccccc1/C=C/C=C1\N=C(c2ccc(Cl)c([N+](=O)[O-])c2)OC1=O | 15 | 5
O=C(NC(Nc1ccccc1)C(Cl)(Cl)Cl)c1ccc(Cl)cc1 (configuration not stated) | 16 | -2
O=c1oc2ccc(Br)cc2cc1-c1csc(-c2ccc([N+](=O)[O-])cc2)n1 | 19 | -4
N#Cc1ccccc1N=Cc1cc2c(cc1[N+](=O)[O-])OCO2 | 19 | -2
Cc1ccc2nc(-c3cccc(Cl)c3)c(NC(=O)C(C)(C)C)n2c1 | 18 | -4
CC1CCC2(CC1)OCC(C(=O)N1CCCC1)N2C(=O)c1ccc(F)cc1F (configuration not stated) | -3 | -7
CCNS(=O)(=O)c1cccnc1Nc1ccc(F)c(Cl)c1 | -14 | -3
OC(CN1c2ccccc2Sc2ccccc21)Cn1cnc(-c2ccccc2)c1-c1ccccc1 (configuration not stated) | 100* | x

Bioassay records deposited in PubChem by University of Kansas High Throughput Screening Laboratory.
